# Assay results taken from PubChem BioAssay AID1626 (SRMLSC, 2009).
# About 2,000 (0.91%) of roughly 220,000 compounds were called active. Another 2% or so got no clear call; they are omitted. Rule as the data show it: inconclusive = inhibition above about 80% without an active follow-up result; inactive = below that; test concentration not stated here. Only a sample is shown. Results with a measured potency or affinity are listed apart.
# Experiment: M. tuberculosis H37Rv growth inhibitors, H37Rv strain (AID 1626);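 also: bacteria incubated seven days before Alamar blue readout; 0% = bacteria only wells and 100% = bacteria with antibiotic wells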
# Details: hits give high values, concentration not given here
row,Structure (SMILES),inhibition
1,Cc1ccc(C(=O)Nc2cc(C)c(OCC(=O)N3CCOCC3)c(C)c2)cc1,0.81% (inactive)
2,COc1ccc(C2C(C#N)=C(N)Oc3cc(C)n(Cc4ccco4)c(=O)c32)cc1 (stereo unspecified),3.54% (inactive)
3,CCSc1ncnc2c1sc1nc3c(cc12)COC(C)(C)C3,12.9% (inactive)
4,CC1(C)Cc2nc3sc4c(SCC(=O)O)ncnc4c3cc2CO1,-5.61% (inactive)
5,O=C(NCCCn1ccnc1)C(=O)NCC1OCCCN1S(=O)(=O)c1ccc(Cl)cc1 (stereo unspecified),1.46% (inactive)
6,O=C(O)c1ccc(CN2CCCCC2)o1,-8.71% (inactive)
7,COc1ccc(C2(CNC(=O)c3ccc(OC)c([N+](=O)[O-])c3)CCCCC2)cc1OC,8.89% (inactive)
8,COc1ccc(C2(CNC(=O)c3cccc([N+](=O)[O-])c3)CCCCC2)cc1OC,17.8% (inactive)
9,O=C(Nc1nnc(SCC(=O)N2CCCCC2)s1)c1cccs1,-7.76% (inactive)
10,Cc1ccc(F)cc1NC(=O)C1CCN(c2cnccn2)CC1,-7.04% (inactive)
11,Cc1nn(Cc2ccccc2)c(N)c1-c1ccccc1,-0.48% (inactive)
12,O=C(Nc1ccccc1)c1n[nH]c(Cn2cncn2)n1,-3.09% (inactive)
13,O=C(CSc1nc2ccc(Cl)cc2[nH]1)NC1CCCc2ccccc21 (stereo unspecified),17.1% (inactive)
14,NS(=O)(=O)c1cccc(NC(=O)CSc2nc3ccc(Cl)cc3[nH]2)c1,-6.21% (inactive)
15,COc1ccc(NC(=O)CSc2nc3ccc(OC)cc3[nH]2)cc1,45.7% (inactive)
16,COc1ccc2nc(SCC(=O)Nc3ccccc3)[nH]c2c1,6.28% (inactive)
17,O=C(OCC(=O)N1CCCC1=O)C1COc2ccccc2O1 (stereo unspecified),2.07% (inactive)
18,CCN(CC)CCCNC(=O)c1cn(C)c2ccc(S(=O)(=O)N(C)C)cc2c1=O,-9.88% (inactive)
19,O=C(CCc1nc2ccccc2c(=O)[nH]1)N1CCN(c2ccc(F)cc2)CC1,-1.16% (inactive)
20,COc1cc(/C=N/n2c(-c3n[nH]c4c3CCC4)n[nH]c2=S)cc(OC)c1O,-6.81% (inactive)
21,CC1CCN(S(=O)(=O)c2ccc3[nH]c(=O)cc(C(=O)O)c3c2)CC1,-1.86% (inactive)

row,Structure (SMILES),inhibition
1,NS(=O)(=O)c1ccc(Sc2nc3ccccc3s2)c([N+](=O)[O-])c1,5.37% (inactive)
2,CS(=O)(=O)c1ccc(Sc2nc3ccccc3s2)c([N+](=O)[O-])c1,76.8% (inactive)
3,CN1CCc2c(C#N)c(N3CCOCC3)nc(NCC3CCCO3)c2C1 (stereo unspecified),-11.2% (inactive)
4,C=CCSc1nnc(-c2sc(-c3ccccc3)nc2C)n1C,6.24% (inactive)
5,C#CCOCCOCCOCCNc1nc(N2CCN(C(=O)[C@H](CCC(=O)O)n3cc(C(N)CC(C)C)nn3)CC2)nc(N2CCN(C(=O)[C@H](Cc3ccc(O)cc3)n3cc(C(N)CC(C)C)nn3)CC2)n1 (stereo partly specified),-8.68% (inactive)
6,Cc1ccc(C(=O)Nc2ncc(Cc3ccccc3)s2)o1,-9.94% (inactive)
7,O=C(Nc1ncc(Cc2cccc(Cl)c2)s1)c1ccc([N+](=O)[O-])cc1,-4.66% (inactive)
8,CC(=O)Nc1ncc(Cc2cccc(Cl)c2)s1,3.07% (inactive)
9,O=C(Nc1ncc(Cc2ccccc2)s1)C1COc2ccccc2O1 (stereo unspecified),13.8% (inactive)
10,CC(C)C(=O)Nc1ncc(Cc2ccccc2Cl)s1,-0.08% (inactive)
11,O=C(Nc1ncc(Cc2ccccc2Cl)s1)c1ccc([N+](=O)[O-])cc1,-9.37% (inactive)
12,Cc1ccc(C(=O)Nc2ncc(Cc3ccc(SC(F)F)cc3)s2)cc1,6.66% (inactive)
13,CC(C)C(=O)Nc1ncc(Cc2ccc(Cl)cc2)s1,18.6% (inactive)
14,COc1cccc(C(=O)Nc2nnc(Cc3ccc(OC)c(OC)c3)s2)c1,4.42% (inactive)
15,COC(=O)C1=C(C)N(Cc2ccco2)C(=O)N[C@H]1c1cccc(C(F)(F)F)c1,-4.29% (inactive)
16,COC(=O)C(NC(=O)CSc1nc(N)cc(=O)[nH]1)c1ccccc1 (stereo unspecified),6.05% (inactive)
17,Cc1ccc(SCC(=O)N(C)C2CCS(=O)(=O)C2)cc1 (stereo unspecified),71.9% (inactive)
18,O=C(N/N=C/c1ccc(OCCCF)cc1)c1ccc(C(F)(F)F)cc1,-7.89% (inactive)
19,O=C(CSc1nnc(CNc2ccc(F)cc2)n1Cc1ccccc1)NCc1ccco1,-3.56% (inactive)
20,CCN(CC)C1=N/C(=C\c2ccc(OC)cc2)C(=O)N1c1ccccc1,5.04% (inactive)
21,COc1cc(NC(=O)CSc2nc3ccccc3cc2Cc2ccccc2)cc(OC)c1,-2.51% (inactive)

row,Structure (SMILES),inhibition
1,CCCCCn1c(SCc2cccc(C)c2)nc2c1c(=O)[nH]c(=O)n2C,14.6% (inactive)
2,CC/C(=N\NC(=O)c1cccnc1)c1ccc2c(c1)OCCO2,3.21% (inactive)
3,CC1(C)CC(NC(=O)CCc2nnc(CCCCc3ccccc3)o2)CCO1 (stereo unspecified),-4.26% (inactive)
4,Cc1ccc(NC(=S)N(CCN2CCOCC2)Cc2cc3cc4c(cc3[nH]c2=O)OCCO4)cc1,2.46% (inactive)
5,NC(=S)Nc1cnc2ccccc2c1,0.46% (inactive)
6,CCN(CC)C(=O)Nc1cnc2ccccc2c1,63.2% (inactive)
7,COc1cccc(CNc2ncc(Br)cc2Br)c1O,-8.94% (inactive)
8,Oc1ccc2ccccc2c1CNn1cnnc1,1.43% (inactive)
9,Cn1c(NCc2c(O)ccc3ccccc23)nc2ccccc21,6.55% (inactive)
10,COc1cccc(CNc2cccc3cccnc23)c1O,6.53% (inactive)
11,Cc1nc(SCC(=O)Nc2cccc(Cl)c2)n[nH]1,-3.06% (inactive)
12,O=C1CCC/C(=N\NC(=O)c2ccc(COc3ccccc3-c3ccccc3)cc2)C1,4.62% (inactive)
13,Cc1cccc(N2CC(C(=O)OCC(=O)c3ccc(OC(=O)c4cccs4)cc3)CC2=O)c1C (stereo unspecified),1.47% (inactive)
14,CN(CCOC(=O)c1ccc2c(c1)OCO2)C(C)(C)C,-1.44% (inactive)
15,CC1=CC2=NC(=O)/C(=C\c3cccn3CCOc3cc(C)ccc3C)C(=N)N2O1,12.3% (inactive)
16,O=C(CCc1ccccc1)N1N=C(c2ccncc2)CC1(O)C(F)(F)F (stereo unspecified),-7.97% (inactive)
17,O=C(NCCN1CCCCC1)Nc1ccc(F)c(Cl)c1,-6.79% (inactive)
18,Cc1ccc(N=Nc2c(C)[nH]n(C(N)=S)c2=O)cc1,-3.59% (inactive)
19,Cc1[nH]n(C)c(=O)c1N=Nc1ccc(S(C)(=O)=O)cc1,-6.82% (inactive)
